gsp agonist: activates gsp, the McCune-Albright syndrome mutation; gsp mutant cells, cAMP HTRF, 30 min; Potency, µM (doses to about 76.9 µM), inactives show at the highest dose activation (cAMP increase), hits mostly activators; 0.13% of 340,000 active; active means well fitted activation curve with a large enough effect; inconclusive means small, poorly fitted or top-dose-only effect, or another doubt; inactive means no such curve, though single readings can be large or run the other way; cell line not stated here;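 further: phosphodiesterase inhibitor Ro 20-1724 added with compounds to block cAMP breakdown; potency means the concentration at half of the fitted maximal effect; nearly all actives have a fitted effect of over 60% in size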
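Cells in DMEM/10% FBS with G418 were pretreated with compounds in DMSO plus […] (300 uM stock) for 30 min at 37C. cAMP was measured by HTRF (cAMP-d2 plus anti-cAMP antibody-K) after 30 min at room temperature.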
Akt phos inh: blocks phosphorylation of Akt; Neuro2A IGF-stimulated pAkt S473 HTRF, 20 min; hits give low values; 0.32% of 360,000 active; activity change, % for hits at 50 µM; in the data active means activity change below about -80%; inconclusive means mostly about -51% to -80%; further: on the % scale 0 is the no-effect control and ±100 the full control effect
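Neuro2A cells in DMEM with 0.5% FBS, overnight at 37 deg C, given compound at single 50 µM final, then IGF (6 nM final) for 20 min at 37 deg C. Lysed; phospho-Akt Ser473 by HTRF after 24 h, 665/615 ratio.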
RXFP1 ag: RXFP1 (human) receptor agonism | HEK293T-RXFP1 cAMP TR-FRET, 30 min; response scale: percent of porcine relaxin response, buffer zero | Potency, µM (highest dose often 57.5 µM), without a hit: at the top dose activation, usual class: activators | 0.3% of 370,000 active; active means well fitted activation curve with a large enough effect; inconclusive means small, poorly fitted or top-dose-only effect; further: potency means the concentration at half of the fitted maximal effect; on the % scale 0 is the no-effect control and ±100 the full control effect; nearly all actives have a fitted effect of over 60% in size
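cAMP rise read by TR-FRET after 30 min, 37C compound exposure (up to 58 uM) in RXFP1-transfected HEK293 cells with Ro 20174 present. EC50 from Hill-equation fits, with 29 nM porcine relaxin as 100% and buffer as basal.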
gsp antagonist: antagonizes gsp, the McCune-Albright syndrome mutation | gsp-mutant cells, cAMP HTRF, 30 min | Potency, µM (series often up to 76.9 µM), inactives show at the top dose activity change, negative = inhibition, most hits filed as inhibitors | 0.4% of 340,000 active | AID 624288; calls by dose curve; cell line not stated here;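 further: intracellular cAMP measured with PDE inhibitor Ro 20-1724 present during compound exposure; potency means the concentration at half of the fitted maximal effect; on the % scale 0 is the no-effect control and ±100 the full control effect; nearly all actives have a fitted effect of over 65% in size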
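Cells, 2000/well, grown 16–24 h in DMEM 10% FBS with 0.5 mg/ml G418, then compounds plus […] (300 uM addition stock), 30 min at 37C. cAMP read by HTRF (cAMP-d2 and anti-cAMP antibody-K in lysis buffer) after 30 min RT.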
RXFP1 antagonist: RXFP1 (human) relaxin receptor antagonism; HEK293-RXFP1, relaxin-stimulated cAMP HTRF, 30 min; hits give low values; activity change, negative = inhibition, % at 57.5 µM; 0.59% of 350,000 active; AID 1259400;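 active means activity change of -60% or lower, but not beyond a set lower limit; inconclusive means change between -60% and -40%, or beyond the set limit; inactive means change above -40%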; further: on the % scale 0 is the no-effect control and ±100 the full control effect
ClpP mod: qHTS Assay for Activators of ClpP | ATP-dependent Clp protease proteolytic subunit (Bacillus subtilis (strain 168)), P80244 | purified B. subtilis ClpP, FRET peptide cleavage, 20 min | Potency, µM (top dose mostly 57.5 µM), without a hit: at the top dose activity change, negative = active | 1.9% of 340,000 active | AID 651965, 2013; active means well fitted falling curve with a large enough effect; inconclusive means small, poorly fitted or top-dose-only effect; inactive means no such curve, though single readings can be large or run the other way; further: potency means the concentration at half of the fitted maximal effect; the source files actives as falling curves though it sought activators and does not explain the sign; nearly all actives have a fitted effect of over 65% in size
Target sequence (P80244 whole entry, looked up): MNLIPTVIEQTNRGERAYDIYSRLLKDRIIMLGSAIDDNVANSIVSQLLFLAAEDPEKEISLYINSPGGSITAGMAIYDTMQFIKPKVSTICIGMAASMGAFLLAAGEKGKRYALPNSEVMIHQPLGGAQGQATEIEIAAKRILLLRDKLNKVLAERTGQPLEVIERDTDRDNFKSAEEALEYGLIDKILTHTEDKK
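ClpP 10 microg/mL final, pH 8 Tris/KCl buffer with BSA, glycerol, Tween-20; compound pinned in; FRET-FV substrate; RT 20 min; Ex320/Em430; ΔFRET vs ADEP 5.8 microM, DMSO, no enzyme.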
* hit, by the source's call; i = inactive; ? = inconclusive; · = no result shown; [ ] = remark or other dose. Rows were chosen to be rich in hits. Some 2.7% of all compounds tested hit in one or more screens of this group.

SMILES	gsp agonist	Akt phos inh	RXFP1 ag	gsp antagonist	RXFP1 antagonist	ClpP mod
Cc1ccc2c(CN3CCN(S(=O)(=O)c4ccc(Cl)cc4)CC3)cc(=O)oc2c1C	-2%	i	0%	-31%	-11	14µM*
COc1ccc(OC)c(CNC(=O)c2ccc(-c3nc(CSc4ccccc4)c(C)o3)cc2)c1	·	·	-3%	·	-12	18µM*
CCCCc1c(C)c2ccc(OC)c(/C(C)=N\O)c2oc1=O	-7%	i	0%	-14%	·	8.9µM*
Cn1c(SCc2cccc([N+](=O)[O-])c2)nc2c(c1=O)SCC2	3%	i	3%	35µM*	10	2%
CCCCn1c(CCC)nc([N+](=O)[O-])c1Sc1ccc(Cl)cn1	21%	-114%*	-3%	-25%	4	0%
CCn1ccc2cc(S(=O)(=O)N3CCC(C(=O)NCCc4ccc(C)cc4)CC3)ccc21	·	·	0%	·	-13	-6%
CSc1nnc(C)c(=O)n1COC(=O)COc1ccccc1C	-13%	i	0%	9%	-4	28µM*
Cc1cc(C)c2oc(-c3ccc(NC(=O)c4cc(Br)ccc4Cl)cc3)nc2c1	·	·	0%	·	-22	20µM*
O=c1c2c(nc3c(-c4ccccc4)c[nH]n13)CCC2	17%	i	1%	-12%	-3	25µM*
Cc1ccc(NC(=O)c2ccc(NC(=O)N3CCSc4ncccc43)cc2)c(C)c1	·	·	-1%	·	6	?
COc1ccc(OC)c(-c2c3c([nH]c(=S)c2C#N)CCCC3)c1	-9%[15.4 µM]	i	16%	-12%	-10	·
CC(=O)c1sc2nc(CSc3nnnn3-c3ccccc3)[nH]c(=O)c2c1C	1%[15.4 µM]	i	8%	-18%	-38	1%
COc1ccc(OC)c(CNC(=O)c2ccc3c(c2)c(C)c(C)n3C)c1	·	·	1%	·	-9	-22%
CC/C=C(/C(=O)N[C@@H]1C(=O)N2C(C(=O)OCOC(=O)C(C)(C)C)=C(COC(N)=O)CS[C@H]12)c1csc(N)n1	·	·	·	·	-14	·
CC(=O)N=C1SC2CS(=O)(=O)CC2N1c1c(Cl)cccc1Cl (configuration not stated)	2%	i	1%	8%	-3	32µM*
Oc1ccc(CNCc2ccc3c(c2)OCO3)c2cccnc12	·	·	-2%	·	·	·
CCOc1ccc(/C=C(\C#N)C(=O)c2c(C)[nH]c3ccccc23)cc1OC	5%[15.4 µM]	i	2%	?	-63*	0%
Cc1nn2c(=O)cc(COC(=O)c3ccccc3NC(=O)C3CCCCC3)nc2s1	·	·	1%	·	0	-1%
CCNc1oc(-c2cccc3ccccc23)nc1C#N	?	i	17%	6%	-1	-104%
COc1ccc(C2Nc3ccccc3C(=O)N2c2ccc(F)cc2)cc1CSc1ccccn1 (configuration not stated)	-5%[15.4 µM]	i	15%	-13%	-7	8.9µM*
Cc1ccc(-n2c3nc(=O)[nH]c(=O)c-3cc3c(C)nn(-c4ccccc4)c32)c(C)c1	-13%[15.4 µM]	i	18%	50µM*	-13	4%
CC(=O)N1CCc2cc(S(=O)(=O)NCC(=O)NCc3ccc(Cl)cc3)ccc21	?	i	0%	-4%	12	-1%
CCCNC(=O)c1cc(C2CCCN(C(=O)c3ccc4ccccc4c3)C2)on1 (configuration not stated)	·	i	·	·	·	0%
COc1cc2c(C#CCCCO)c(-c3ccc(C#N)cc3)oc(=O)c2cc1OC	·	i	4%	-9%	·	14µM*
Cc1nc2ccccc2c(=O)n1/N=C/c1cn(-c2ccccc2)nc1-c1cccs1	4%	i	3%	-19%	4	9%
SMILES	gsp agonist	Akt phos inh	RXFP1 ag	gsp antagonist	RXFP1 antagonist	ClpP mod
CCN(CC)c1ccc(/C=C/c2ccccn2)cc1	·	·	·	·	·	2%
CCCNC(=O)C1CCC(Cn2c(=O)c3sccc3n(CC(=O)N3CCCC3)c2=O)CC1 (configuration not stated)	·	·	-1%	·	2	-1%
Cn1c(SCc2cccnc2)nc2c(c1=O)SCC2	-12%[15.4 µM]	i	0%	-2%	-14	-11%
CC(=O)N1CCN(c2ccc(NC(=S)NC(=O)c3ccc(C)c([N+](=O)[O-])c3)cc2)CC1	-4%[15.4 µM]	i	-14%	-17%	18	32µM*
O=C(NC(NC(=S)Nc1ccccc1Cl)C(Cl)(Cl)Cl)c1cccc(Cl)c1 (configuration not stated)	0%	i	-3%	?	-21	-1%
CCOC(=O)COc1ccc2c3c(c(=O)oc2c1C)CCC3	-15%	i	2%	-23%	1	13µM*
CC(C)NC(=O)[C@H](CSCc1ccccc1)N1Cc2ccccc2C1=O	16%	i	-1%	1%	·	1%
COc1ccc(OC)c(-c2oc3ccccc3c(=O)c2O)c1	1%	i	3%	-8%	-17	2%
COc1cc(OC)c(-c2nn3c(-c4ccco4)nnc3s2)cc1OC	-206%	i	5%	-7%	-1	28µM*
CCc1nnc(SCc2cn3c(C)cc(C)nc3n2)n1N	16%	i	0%	1%	7	11µM*
O=C1C2C(c3ccccc3)C=CC(c3ccccc3)C2C(=O)N1CCCO (configuration not stated)	12%	-102%*	-1%	-7%	-8	-6%
O=C(Nc1ccc(S(=O)(=O)NCC2CCCO2)cc1)c1cccc(F)c1 (configuration not stated)	-30%	i	0%	9%	9	·
O=C(CSc1ccc(-c2nc3ccccc3[nH]2)cn1)Nc1ccc(S(=O)(=O)N2CCCC2)cc1	-17%	i	0%	-5%	-4	20µM*
Cc1nn(C)c2c1c(-c1ccccc1)cc(=O)n2Cc1ccccc1F	·	·	-1%	·	-26	28µM*
Cc1ccc(Nc2c(-c3ccccc3O)nc3cc(C)ccn23)cc1	·	·	18%	·	-7	28µM*
CC1(C)Cc2ccccc2-c2c1c(=O)n(Cc1ccccc1)c1nnnn21	?	i	0%	-17%	-8	?
COc1ccc(Cl)cc1NC(=O)COC(=O)CC(C)(C)CC1=NS(=O)(=O)c2ccccc2N1	·	·	-2%	·	·	-2%
O=C(NNC(=O)C1CC1c1ccccc1)Nc1ccccc1 (configuration not stated)	?	i	-1%	6%	10	28µM*
